Several values for one entry are separate records, joined by “and”; a condition that tells them apart may be missing. Identical values can stand only once. Hit rate of the full screen: of about 410,000 compounds, about 18,000 (4.4%) were called active. Roughly 7% stayed inconclusive and do not appear here. Rule as the data show it: active = activity change below about -60%; inconclusive = no clear call, values can overlap the other calls; inactive = above about -39%. Shown is part of a subset that was picked to be rich in actives.
% is scaled to controls: 0 for no effect and ±100 for the full control effect.

This assay is described as follows: qHTS Assay for inhibitors of the human cytomegalovirus (HCMV). The settings on record: HFF cells, HCMV-luciferase reporter, 72 h; at 57.5 µM; stronger effect = lower value. Put shortly: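 Compounds were evaluated in HFFs infected with an HCMV luciferase reporter virus (MOI 1 PFU/cell). Luciferase in lysates collected 72 h post infection served as the replication measure.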
On the technique in general: qHTS replaces the single test concentration by a dilution series.
For `S=C(Nc1ccc(Br)cc1Cl)NC1CCN(Cc2ccccc2)CC1`, the activity change, negative = inhibition was -84.5% (active). For `CC(C)CCNC(=O)CSc1nc2ccccc2nc1Cc1ccc(Cl)cc1`, the activity change, negative = inhibition was -7.66% (inactive).

`COc1ccccc1OCCNc1cc(N2CCOCC2)ccc1[N+](=O)[O-]`: the activity change, negative = inhibition was 63.8% (inactive).

Turning to `Cc1ccc(C(=O)C(=S)N2CCOCC2)cc1`, the activity change, negative = inhibition was 6.2% (inactive). As for `Cc1cc(NC(=O)COn2nnc3ccccc32)no1`, the activity change, negative = inhibition is 29.8% (inactive). The figure for `COc1ccc(NC(=O)c2ccc3nc(C(C)C)oc3c2)cc1OC` is 6.52% (inactive); for `Cc1cccn2c(=O)c3cc(C#N)c(=NC(=O)c4cccnc4)n(CC4CCCO4)c3nc12` (configuration not stated) it is 2.74% (inactive). As for `CCCc1c(C(=O)Nc2ccc(F)cc2)cnn1-c1ccccc1`, the figure is 64.5% (inactive).

Take `COc1ccc(-c2onc(C)c2C)cc1S(=O)(=O)NCC1CCN(Cc2cccc(F)c2)CC1`: the activity change, negative = inhibition is 0% (inactive).

Consider `CCOc1ccc(C(C(=O)NC2CCCC2)N(C(=O)c2snc(C(N)=O)c2N)C2CCCC2)cc1` (configuration not stated), for which the activity change, negative = inhibition was -24.5% (inactive). As for `CC1(C)C2CC=C(/C=N/NC(=O)c3ccc(Cl)cc3)C1C2` (configuration not stated), the figure is 23.1% (inactive); as for `COc1cccc(CNCc2c(C(=O)O)n(Cc3ccc(C)cc3)c3cc(C)ccc23)c1OC`, 3.78% (inactive); as for `CCOc1ccccc1NC(=O)Cn1nnc(C(=O)Nc2ccc(C)c(C)c2)c1N`, -18.4% (inactive). As for `Cc1cc(C)c2oc(C(=O)Nc3ccc(S(=O)(=O)N(C)c4ccccc4)cc3)cc(=O)c2c1`, the activity change, negative = inhibition was -2.92% (inactive). Turning to `Cc1ccc(NC(=O)c2ccc(S(=O)(=O)NCC3CCCO3)cc2)cc1C` (configuration not stated), the activity change, negative = inhibition is 0.647% (inactive).

Consider `Cc1ccc(C(=O)Nc2nnc(C3=COCCO3)o2)cc1C`, for which the activity change, negative = inhibition is -0.804% (inactive). The figure for `O=C(NC1CCCCC1)c1ccc2c(c1)N(Cc1ccc(Cl)cc1)C(=O)c1ccccc1S2=O` (configuration not stated) is 8.53% (inactive); for `CC(=O)c1ccc(S(=O)(=O)N2CCC(Oc3ccc(-n4cnnn4)cc3)CC2)cc1` it is -16.1% (inactive) and 9.96% (inactive). Turning to `Cc1ccc(C)c(N2CCN(CCCNC(=O)Nc3ccc(Cl)cc3)CC2)c1`, the activity change, negative = inhibition is -76.9% (active).

For `N#Cc1c(NC(=O)CCCN2C(=O)c3ccccc3C2=O)oc(-c2ccccc2)c1-c1ccccc1`, the activity change, negative = inhibition is -2.46% (inactive). The figure for `COC(=O)c1ccccc1NC(=O)c1cncc(Br)c1` is -30.4% (inactive); for `Cc1ccccc1OCc1nc2c3cnn(-c4ccccc4F)c3ncn2n1` it is 2.88% (inactive). For `COc1ccc(C2CC(=O)N(Cc3ccccc3C)c3c2c(C)nn3-c2nc(C)cc(C)n2)c(OC)c1` (configuration not stated), the activity change, negative = inhibition is -22.9% (inactive). As for `COc1ccc(C2(CNC(=O)Cc3ccc(OC)c(OC)c3)CCCC2)cc1`, the figure is -33.6% (inactive); as for `COc1ccccc1Nc1nc(N)nc(N)c1S(=O)(=O)c1ccccc1`, 21.5% (inactive); as for `Cc1cccc(CNC(=O)c2cnc3sc(N4CCCCC4)nn3c2=O)c1`, 27.1% (inactive). The figure for `Cc1ccc(NC(=O)CN(C)C(=O)Cn2nnc(-c3ccccc3)n2)cc1` is -24.5% (inactive); for `COc1ccccc1N1CCC(N2CCN(CC(C)(C)C)C(CCO)C2)CC1` (configuration not stated) it is 33.4% (inactive); for `O=C(N/N=C/c1ccc(Cl)c(Cl)c1)c1ccc2nc[nH]c2c1` it is -65.6% (active). The figure for `CCOc1ccc(CCNC(=O)Cn2nc(CC)n3c(cc4sc(CC)cc43)c2=O)cc1OCC` is -8.37% (inactive); for `Cc1ccc(C)c(N2CCN(C(c3ccccc3)c3nnc(-c4ccccc4)o3)CC2)c1` (configuration not stated) it is 20.2% (inactive); for `CCCn1c2ccccc2c2cnn(CC(=O)NCCCOC(C)C)c(=O)c21` it is -18.7% (inactive). Consider `Cc1ccc(Cl)cc1NC(=O)CCS(=O)(=O)c1ccc(Br)s1`, for which the activity change, negative = inhibition is -33.6% (inactive). As for `COc1ccccc1C(=O)Oc1ccc(N2C(=O)CCC2=O)cc1`, the activity change, negative = inhibition was -9.72% (inactive). As to `Fc1ccc(Cn2nnnc2C(c2cccs2)N2CCCCCC2)cc1` (configuration not stated), the activity change, negative = inhibition is -74.3% (active). As for `Cc1ccc2oc(C(=O)Nc3ccc(S(=O)(=O)N4CCCCCC4)cc3)cc(=O)c2c1`, the figure is 5.06% (inactive); as for `C=C(C)CSc1nnc(-c2ccc(C)cc2)n1N`, -8.53% (inactive); as for `Cc1nn(C)c2c1c(C(F)(F)F)cc(=O)n2C(C)C(=O)NCc1ccc(Cl)cc1` (configuration not stated), 7.11% (inactive).

For `N#Cc1ccc(-c2cccs2)nc1SCc1ccc(Br)cc1`, the activity change, negative = inhibition was 5.81% (inactive).

Consider `Cc1ccc2[nH]c3c(=O)n(CC(=O)NC(C)C)ncc3c2c1`, for which the activity change, negative = inhibition is 5.38% (inactive). The figure for `CN1CCN(S(=O)(=O)c2ccc(N3CCN(c4ccccc4O)CC3)c([N+](=O)[O-])c2)CC1` is -9.97% (inactive); for `COc1ccc(NS(=O)(=O)c2ccc(N3CCOCC3)c(NC(=O)c3ccccc3Br)c2)cc1` it is 0% (inactive); for `CN(CCCC(=O)Nc1nccs1)S(=O)(=O)c1ccc(Cl)cc1` it is -64.7% (active). The figure for `COc1ccc(NC(=O)CCN2CCN(CCO)CC2)cc1` is 0.59% (inactive); for `NC1(C#Cc2ccc(F)c(-c3noc4ccccc34)c2)CCCCC1` it is -18.5% (inactive); for `COC(=O)[C@@]1(Sc2ccc(OC)cc2)CC(=O)N(c2ccc(OC)cc2C)[C@@H]1c1ccc(OC(C)C)c(OC)c1` it is 10.7% (inactive). The figure for `O=C(c1ccc(N2CCOCC2)c([N+](=O)[O-])c1)N1CCN(S(=O)(=O)c2cccs2)CC1` is 5.8% (inactive); for `S=C(Nc1ccc2c(c1)OCO2)N1CCCC1` it is 17.6% (inactive).

In the case of `CCOCCCNC(=O)c1ccc2nc(CCc3ccccc3)oc2c1`, the activity change, negative = inhibition was 18.3% (inactive). As for `O=C(N/N=C/c1sc(N2CCCCC2)nc1-c1cccs1)c1cccnc1`, the activity change, negative = inhibition was -80.6% (active). As to `C=CCNC(=S)NNc1ncnc2sc3c(c12)CC(C)(C)OC3`, the activity change, negative = inhibition was -105% (active).

As to `Cc1cccc(NC(=S)N2CCC(O)CC2)c1C`, the activity change, negative = inhibition is -32.2% (inactive). For the compound `COc1ccc(-c2noc(CSc3nc(C)cc(=O)[nH]3)n2)cc1OC`, the activity change, negative = inhibition is 14.1% (inactive). The figure for `COc1ccc(C(=O)Oc2cc(/C=N/NS(=O)(=O)c3ccc(C)cc3)ccc2OC)cc1` is -102% (active); for `Cc1ccccc1Cn1c2ccccc2c2cnn(CC(=O)NCc3ccco3)c(=O)c21` it is -95.6% (active). For `CCc1nc2c(OCCOc3ccccc3)cccn2c1N(C)C(=O)c1ccccc1F`, the activity change, negative = inhibition is -30.7% (inactive). As to `Cc1ccc(-n2nc3c(c2NC(=O)CCC2CCCCC2)CS(=O)C3)cc1` (configuration not stated), the activity change, negative = inhibition is -68.2% (active).

These data come from PubChem BioAssay AID1259415 (National Center for Advancing Translational Sciences (NCATS), 2018).
